Laboratory results as given in PubChem BioAssay (NCI).
This is part of a sample that, as a whole, favours compounds with a hit. Of some 83,000 tested, about 20% had one in any assay.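 Method: cells in 96-well plates; compound added at one concentration; 48 h incubation; percent growth measured; values under 10 scored active.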 The source made the active and inactive calls.

Key:
Assay in all cases: NCI-60 one-dose screen, 48 h (100 = growth as untreated, 0 = no growth, -100 = all killed)
SK-MEL-2 melanoma = details: 10 µM unless noted
SN12C renal = details: 10 µM unless noted
UO-31 renal = details: 10 µM unless noted
TK-10 renal = details: 10 µM unless noted
ACHN renal = details: 10 µM unless noted
CAKI-1 renal = details: 10 µM unless noted
A498 renal = details: 10 µM
HL-60(TB) leukemia = details: 10 µM unless noted
CCRF-CEM leukemia = details: 10 µM unless noted
MOLT-4 leukemia = details: 10 µM unless noted
SR leukemia = details: 10 µM unless noted
OVCAR-8 ovarian = details: 10 µM unless noted
OVCAR-5 ovarian = details: 10 µM unless noted
OVCAR-4 ovarian = details: 10 µM unless noted
SK-OV-3 ovarian = details: 10 µM unless noted
IGROV1 ovarian = details: 10 µM unless noted
OVCAR-3 ovarian = details: 10 µM unless noted
HS 578T breast = details: 10 µM unless noted
RPMI-8226 leukemia = details: 10 µM unless noted

Measured: growth

COc1cc(C=Nc2cc(Cl)cc(Cl)c2)ccc1N(CCCl)CCCl
inactive: SK-MEL-2 melanoma 113% | SN12C renal 87.6% | UO-31 renal 66.6% | TK-10 renal 148% | ACHN renal 63% | CAKI-1 renal 63.3% | A498 renal 65.2% | HL-60(TB) leukemia 88.1% | CCRF-CEM leukemia 56.4% | MOLT-4 leukemia 58.9% | SR leukemia 41.2% | OVCAR-8 ovarian 90.5% | OVCAR-5 ovarian 105% | OVCAR-4 ovarian 99.5% | SK-OV-3 ovarian 91.1% | IGROV1 ovarian 56.7% | OVCAR-3 ovarian 91.1% | HS 578T breast 93.5%

C=CC12CCN(CC1)C(C(O)c1ccnc3ccc(OC)cc13)C2 (configuration not stated)
inactive: SK-MEL-2 melanoma 97.3% | SN12C renal 83.5% | UO-31 renal 48.3% | TK-10 renal 88.4% | ACHN renal 80.4% | CAKI-1 renal 69.8% | A498 renal 56.9% | HL-60(TB) leukemia 60.7% | CCRF-CEM leukemia 75.8% | MOLT-4 leukemia 67.8% | SR leukemia 37.1% | OVCAR-8 ovarian 92.3% | OVCAR-5 ovarian 88.4% | OVCAR-4 ovarian 76.9% | SK-OV-3 ovarian 89.2% | IGROV1 ovarian 81.4% | OVCAR-3 ovarian 93.7% | HS 578T breast 90.4%
active: RPMI-8226 leukemia 4.37%

OCCNC(Cc1ccccc1)c1ccc2c(c1)OCO2 (configuration not stated)
inactive: SK-MEL-2 melanoma 72.2% | SN12C renal 98.8% | UO-31 renal 78.9% | TK-10 renal 73.2% | ACHN renal 106% | CAKI-1 renal 97.1% | A498 renal 86.5% | HL-60(TB) leukemia 79.6% | CCRF-CEM leukemia 111% | MOLT-4 leukemia 82.6% | SR leukemia 99.1% | RPMI-8226 leukemia 102% | OVCAR-8 ovarian 98.7% | OVCAR-5 ovarian 105% | OVCAR-4 ovarian 117% | SK-OV-3 ovarian 74.7% | IGROV1 ovarian 107% | OVCAR-3 ovarian 100% | HS 578T breast 103%

[Cl][Hg][n]1c(-c2ccco2)nc2ccccc21
inactive: SK-MEL-2 melanoma 93.5% | SN12C renal 94.8% | UO-31 renal 103% | TK-10 renal 124% | ACHN renal 96.6% | CAKI-1 renal 107% | A498 renal 114% | HL-60(TB) leukemia 95.5% | CCRF-CEM leukemia 89.9% | MOLT-4 leukemia 88.3% | SR leukemia 64.2% | RPMI-8226 leukemia 92.7% | OVCAR-8 ovarian 106% | OVCAR-5 ovarian 117% | OVCAR-4 ovarian 100% | SK-OV-3 ovarian 119% | IGROV1 ovarian 90.5% | HS 578T breast 93.9%

CCC1(C(C)C)C(=O)NC(=S)NC1=O
inactive: SK-MEL-2 melanoma 117% | SN12C renal 103% | UO-31 renal 97.4% | TK-10 renal 107% | ACHN renal 98.5% | CAKI-1 renal 99.8% | A498 renal 92.8% | HL-60(TB) leukemia 102% | CCRF-CEM leukemia 97.3% | MOLT-4 leukemia 105% | SR leukemia 104% | RPMI-8226 leukemia 98.8% | OVCAR-8 ovarian 101% | OVCAR-5 ovarian 102% | OVCAR-4 ovarian 107% | SK-OV-3 ovarian 118% | IGROV1 ovarian 113% | OVCAR-3 ovarian 101% | HS 578T breast 96.3%

Nc1ccc2c(c1)oc1ccccc12
inactive: SK-MEL-2 melanoma 102% | SN12C renal 94.6% | UO-31 renal 69.3% | TK-10 renal 135% | ACHN renal 102% | CAKI-1 renal 82.5% | A498 renal 103% | HL-60(TB) leukemia 78.3% | CCRF-CEM leukemia 55.6% | MOLT-4 leukemia 85% | SR leukemia 91% | RPMI-8226 leukemia 79.3% | OVCAR-8 ovarian 107% | OVCAR-5 ovarian 98.3% | OVCAR-4 ovarian 103% | SK-OV-3 ovarian 115% | IGROV1 ovarian 110% | OVCAR-3 ovarian 103% | HS 578T breast 104%

Cc1ccc(C(=O)NCCCOc2ccc(N)cc2Cl)cc1S(=O)(=O)F
inactive: SK-MEL-2 melanoma 78.7% | SN12C renal 105% | UO-31 renal 70.7% | TK-10 renal 97.1% | ACHN renal 105% | CAKI-1 renal 92.5% | A498 renal 82.4% | HL-60(TB) leukemia 98.8% | CCRF-CEM leukemia 88.7% | MOLT-4 leukemia 79.7% | SR leukemia 87.9% | RPMI-8226 leukemia 85.6% | OVCAR-8 ovarian 101% | OVCAR-5 ovarian 102% | OVCAR-4 ovarian 97.5% | SK-OV-3 ovarian 82.1% | IGROV1 ovarian 95.5% | HS 578T breast 98%

CN[C@@]1(c2ccccc2Cl)CCCC[C@@H]1NCC1CCCO1 (some centres not stated)
inactive: SK-MEL-2 melanoma 99.7% | SN12C renal 96.8% | UO-31 renal 86.4% | TK-10 renal 102% | ACHN renal 99.4% | CAKI-1 renal 93.9% | A498 renal 94.4% | HL-60(TB) leukemia 99.9% | CCRF-CEM leukemia 99.8% | MOLT-4 leukemia 111% | SR leukemia 95.2% | RPMI-8226 leukemia 104% | OVCAR-8 ovarian 102% | OVCAR-5 ovarian 97.4% | OVCAR-4 ovarian 93.8% | SK-OV-3 ovarian 111% | IGROV1 ovarian 102% | OVCAR-3 ovarian 116% | HS 578T breast 96.3%

O=C([O][Hg][c]1ccccc1)c1ccccc1
inactive: A498 renal 40.7% | SK-OV-3 ovarian 64.9% | HS 578T breast 12.9%
active: SK-MEL-2 melanoma -33.3% | SN12C renal -85.4% | UO-31 renal -92.2% | TK-10 renal -86.5% | ACHN renal -90.5% | CAKI-1 renal -89.3% | HL-60(TB) leukemia -53.5% | CCRF-CEM leukemia -33.8% | MOLT-4 leukemia -27.5% | SR leukemia -7.13% | RPMI-8226 leukemia -36.7% | OVCAR-8 ovarian -29% | OVCAR-5 ovarian -82.3% | OVCAR-4 ovarian -1.64% | IGROV1 ovarian -64% | OVCAR-3 ovarian -94.4%

CCCc1cc(O)c2c3c(c(=O)oc2c1)CN(C)CC3
active: CAKI-1 renal 4.68% | HL-60(TB) leukemia 6% | OVCAR-3 ovarian -3.56%
inactive: SK-MEL-2 melanoma 97.7% | SN12C renal 39.1% | UO-31 renal 22.7% | TK-10 renal 47.3% | ACHN renal 44.6% | A498 renal 15.4% | CCRF-CEM leukemia 18.8% | MOLT-4 leukemia 27% | SR leukemia 15.8% | RPMI-8226 leukemia 28.4% | OVCAR-8 ovarian 32.3% | OVCAR-5 ovarian 55.9% | OVCAR-4 ovarian 56.3% | SK-OV-3 ovarian 26.8% | IGROV1 ovarian 32.7% | HS 578T breast 45.7%

CN1CC(=O)N(O)C1(C)c1cccnc1 (configuration not stated)
inactive: SK-MEL-2 melanoma 94.6% | SN12C renal 101% | UO-31 renal 87.5% | TK-10 renal 97.7% | ACHN renal 102% | CAKI-1 renal 95.2% | A498 renal 97.2% | HL-60(TB) leukemia 92.2% | CCRF-CEM leukemia 106% | MOLT-4 leukemia 97.2% | SR leukemia 92% | RPMI-8226 leukemia 105% | OVCAR-8 ovarian 99.3% | OVCAR-5 ovarian 95.6% | OVCAR-4 ovarian 111% | SK-OV-3 ovarian 91.6% | IGROV1 ovarian 102% | OVCAR-3 ovarian 107% | HS 578T breast 108%

COc1ccc(/C(C)=C(\c2ccc(OCCN3CCOCC3)cc2)c2ccc(OC(=O)Cc3ccccc3)cc2)cc1
inactive: SK-MEL-2 melanoma 96.1% | SN12C renal 107% | UO-31 renal 97% | TK-10 renal 108% | ACHN renal 101% | CAKI-1 renal 97.5% | A498 renal 108% | HL-60(TB) leukemia 118% | CCRF-CEM leukemia 98.3% | MOLT-4 leukemia 104% | SR leukemia 112% | RPMI-8226 leukemia 84.6% | OVCAR-8 ovarian 100% | OVCAR-5 ovarian 104% | OVCAR-4 ovarian 106% | SK-OV-3 ovarian 97.6% | IGROV1 ovarian 113% | OVCAR-3 ovarian 101% | HS 578T breast 110%

O=C1C=C(N2C3C4CCC(C4)C32)C(=O)C=C1c1ccccc1 (configuration not stated)
inactive: SK-MEL-2 melanoma 87.8% | SN12C renal 93.8% | UO-31 renal 90.8% | TK-10 renal 142% | ACHN renal 73.4% | CAKI-1 renal 58% | A498 renal 49.3% | HL-60(TB) leukemia 44.8% | RPMI-8226 leukemia 53.1% | OVCAR-8 ovarian 72.4% | OVCAR-5 ovarian 102% | OVCAR-4 ovarian 48% | SK-OV-3 ovarian 88.9% | OVCAR-3 ovarian 74.5% | HS 578T breast 102%
active: CCRF-CEM leukemia 0.362% | MOLT-4 leukemia 2.18% | SR leukemia 0.878%

NC1CC2CCCCC2CC1(O)c1ccccc1 (configuration not stated)
inactive: SK-MEL-2 melanoma 100% | SN12C renal 101% | UO-31 renal 83.9% | TK-10 renal 96.6% | ACHN renal 104% | CAKI-1 renal 107% | A498 renal 89.8% | HL-60(TB) leukemia 91.1% | CCRF-CEM leukemia 96% | MOLT-4 leukemia 85.7% | SR leukemia 90.7% | OVCAR-8 ovarian 98.6% | OVCAR-5 ovarian 95.4% | OVCAR-4 ovarian 102% | IGROV1 ovarian 102% | OVCAR-3 ovarian 109% | HS 578T breast 102%

COc1cc(C=Nc2cccc(C(=O)O)c2)ccc1N(CCCl)CCCl
inactive: SK-MEL-2 melanoma 108% | SN12C renal 98.5% | UO-31 renal 84.6% | TK-10 renal 125% | ACHN renal 81.8% | CAKI-1 renal 95% | A498 renal 102% | HL-60(TB) leukemia 110% | CCRF-CEM leukemia 102% | MOLT-4 leukemia 97.9% | SR leukemia 91.9% | RPMI-8226 leukemia 100% | OVCAR-8 ovarian 95.2% | OVCAR-5 ovarian 110% | OVCAR-4 ovarian 114% | SK-OV-3 ovarian 110% | IGROV1 ovarian 97% | OVCAR-3 ovarian 105% | HS 578T breast 92.8%

Cc1cc(N(CCCl)CCCl)ccc1C=Nc1ccc(-c2csc(Cc3ccccc3)n2)cc1
active: A498 renal -45.8%
inactive: SK-MEL-2 melanoma 109% | SN12C renal 49% | UO-31 renal 30.7% | TK-10 renal 84.5% | ACHN renal 50.8% | CAKI-1 renal 25.4% | HL-60(TB) leukemia 30.7% | CCRF-CEM leukemia 33.9% | MOLT-4 leukemia 27.2% | SR leukemia 27.2% | RPMI-8226 leukemia 58.5% | OVCAR-8 ovarian 65% | OVCAR-5 ovarian 54.4% | OVCAR-4 ovarian 64% | SK-OV-3 ovarian 56% | IGROV1 ovarian 61.7% | OVCAR-3 ovarian 75.2% | HS 578T breast 106%

N/C(=N/N=C/c1ccncc1)N[N+](=O)[O-]
inactive: SK-MEL-2 melanoma 104% | SN12C renal 95.8% | UO-31 renal 93.8% | TK-10 renal 94.1% | ACHN renal 101% | CAKI-1 renal 99.2% | A498 renal 86.3% | HL-60(TB) leukemia 109% | CCRF-CEM leukemia 101% | MOLT-4 leukemia 84.2% | SR leukemia 90.9% | RPMI-8226 leukemia 106% | OVCAR-8 ovarian 103% | OVCAR-5 ovarian 94.2% | OVCAR-4 ovarian 103% | SK-OV-3 ovarian 111% | IGROV1 ovarian 108% | OVCAR-3 ovarian 113% | HS 578T breast 106%
